Hits are enriched below; roughly 22% of the tested compounds scored in any of these assays.
LmPK inh: qHTS Assay for Inhibitors of Leishmania Mexicana Pyruvate Kinase (LmPK) | hit rate 0.37% among 290,000 | AID 1721, 2009 | purified LmPK, Kinase-Glo ATP luminescence, 1 h | Q27686 | Potency, µM (titrated, usually from 57.5 µM), most hits filed as inhibitors
Target sequence (Q27686 whole entry, looked up): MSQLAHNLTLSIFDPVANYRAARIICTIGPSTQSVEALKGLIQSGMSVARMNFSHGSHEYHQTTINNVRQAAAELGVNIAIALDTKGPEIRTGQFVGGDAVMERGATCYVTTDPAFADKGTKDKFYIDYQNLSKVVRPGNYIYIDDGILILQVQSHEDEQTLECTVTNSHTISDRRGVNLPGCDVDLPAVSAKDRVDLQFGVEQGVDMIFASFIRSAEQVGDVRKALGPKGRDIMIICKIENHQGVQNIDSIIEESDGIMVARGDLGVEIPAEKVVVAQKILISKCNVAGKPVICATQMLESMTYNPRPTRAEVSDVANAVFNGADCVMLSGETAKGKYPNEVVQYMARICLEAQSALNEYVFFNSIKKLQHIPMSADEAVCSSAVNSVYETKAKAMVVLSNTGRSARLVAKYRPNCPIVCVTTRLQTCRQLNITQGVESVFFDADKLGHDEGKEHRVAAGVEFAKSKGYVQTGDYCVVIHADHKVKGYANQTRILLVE
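Purified LmPK (0.1 nM) converted ADP (0.1 mM) to ATP with PEP (0.5 mM) in imidazole buffer pH 7.2 with KCl and MgCl2, 1 h at room temperature. ATP was read by Kinase-Glo luminescence; data normalized to uninhibited and no-enzyme controls.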
Shiga toxin inh: A qHTS for Small Molecule Inhibitors of Shiga Toxin. inhibition, % at 38.7 µM. AID 2315, 2010. Vero cells, Shiga toxin protein synthesis inhibition reporter. hit rate 9.2% among 290,000; in the data active means inhibition mostly above about 28%, no sharp cut-off; inactive means mostly below about 43%
Pf growth 48h: Primary qHTS for delayed death inhibitors of the malarial parasite plastid, 48 hour incubation; hit rate 5.9% among 310,000; P. falciparum luciferase growth in erythrocytes, 48 h; Potency, µM (titrated, usually from 28.7 µM), hits mostly inhibitors
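Luciferase-expressing parasites in RBCs, 2% Hct / 0.1% parasitemia final; RPMI 1640 + 0.5% Albumax; 37 C, 5% CO2, one generation; luminescence read-out, lower signal = inhibition.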
CHX counter: Cycloheximide Counterscreen for Small Molecule Inhibitors of Shiga Toxin; cell reporter, cycloheximide protein synthesis inhibition counterscreen; max response, %; hit rate 12% among 300,000; AID 2314, 2010; in the data active means max response mostly above about 13%, no sharp cut-off; inactive means mostly below about 14%; further: read at 38.3 µM for the half of the compounds with a filed dose
Pf growth 96h: Primary qHTS for delayed death inhibitors of the malarial parasite plastid, 96 hour incubation | hit rate 6.9% among 320,000 | P. falciparum luciferase reporter growth, 96 h | Potency, µM (series often up to 28.7 µM), hits mostly inhibitors
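Infected RBCs, 2% Hct / 0.05% parasitemia final; luciferase-reporter P. falciparum; cpd 96 h, 37 C, 5% CO2; luciferase detection reagent; luminescence.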
Each line names hits and unclear results; the compound was inactive in the other large screens. Unless noted, the call rests on the fitted dose curve; in most records, active means well fitted inhibition curve with a large enough effect; inconclusive means small, poorly fitted or top-dose-only effect, or another doubt; inactive means no such curve, though single readings can be large or run the other way.

O=C(COc1cccc2ccccc12)NNC(=O)c1cnccn1	Pf growth 48h inconclusive, Pf growth 96h inconclusive
Cc1cc(C(=O)CN2C(=O)NC3(CCCC3)C2=O)c(C)n1-c1ccc2c(c1)OCO2	Pf growth 96h inconclusive
COc1cc(OC)c(NS(=O)(=O)c2cc(Br)cnc2N)cc1Cl	Pf growth 48h inconclusive
O=c1oc2ccccc2c(Nc2ccccc2)c1CN1CCCCC1	Pf growth 48h inconclusive, Pf growth 96h inconclusive
CC(NS(=O)(=O)c1ccc(CCC(=O)NCc2cccnc2)cc1)c1ccccc1 (stereo not given)	Pf growth 96h inconclusive (no result: Pf growth 48h)
CCC(c1nnnn1C1CCCC1)N1CCC(C(N)=O)CC1 (stereo not given)	none
CCn1c(O)c(N=NC(=S)NCC2CCCO2)c2ccccc21 (stereo not given)	Pf growth 96h inconclusive
Cc1ccc(/C=C/C(=O)Nc2ccc(S(=O)(=O)Nc3onc(C)c3C)cc2)cc1	none
O=[N+]([O-])c1cccc(/C=N/N2CCN(c3ccccn3)CC2)c1	CHX counter 15
Fc1cccc(-c2n[nH]c(=S)n2-c2ccccc2)c1	LmPK inh inconclusive (no result: Shiga toxin inh)
CCOc1ccc(C(=O)c2nc3c(n2O)CCCC3)cc1	CHX counter 23, Pf growth 96h inconclusive
O=C(O)c1ccccc1Nc1cccc(OCc2ccc3ccccc3n2)c1	none (no result: LmPK inh, Shiga toxin inh, CHX counter)
O=C(COc1ccc(Cl)cc1Cl)N/N=C/c1cccnc1	Pf growth 48h inconclusive
COC(=O)N/N=C/c1ccc([N+](=O)[O-])s1	Pf growth 48h 14.7µM, Pf growth 96h 8.28µM
Cc1cc(C)c2c(N)c(C(=O)Nc3ccc([N+](=O)[O-])cc3)sc2n1	Shiga toxin inh 41.9, CHX counter 19.8
COc1ccc(CCNC(=O)c2sc3cc(C)ccc3c2Cl)cc1	Pf growth 48h inconclusive
CC(=O)c1c(C)nc2ccc(Br)cc2c1C(=O)O	none (no result: Pf growth 48h)
Cc1c(CC(=O)O)c(=O)oc2cc(OCc3ccc(Br)cc3)ccc12	CHX counter 15.8 (no result: Pf growth 48h)
OCCNCc1cccc2ccccc12	none
CCCCCCCCCCCCC/C=C/[C@@H](O)[C@@H](N)COP(=O)(O)O	none (no result: LmPK inh, Pf growth 48h, Pf growth 96h)
CCN(CC)S(=O)(=O)c1cc(NC(=O)Cn2ncc(Cl)c(Cl)c2=O)ccc1C	Pf growth 48h inconclusive, CHX counter 32
CCCCCCCC/C=C\CCCCCCCCCCCC(=O)O	none (no result: LmPK inh, Pf growth 48h, Pf growth 96h)
Cc1cc(C(=O)CSc2nnnn2-c2ccc(O)cc2)c(C)n1C	Shiga toxin inh 66, CHX counter 25
COc1ccccc1NC(=O)C1=C(C)Nc2nc(CCCO)nn2C1c1cccnc1 (stereo not given)	Pf growth 96h 5.2µM
c1csc(-c2nnc(N3CCCCCC3)c3ccccc23)c1	Shiga toxin inh 77.3, CHX counter 15.1
COc1ccc(N2CCN(S(=O)(=O)CCNC(=O)COc3ccccc3C)CC2)cc1	none (no result: LmPK inh, Shiga toxin inh, CHX counter)
COc1ccc(CCNc2nc(-c3sc(C)nc3C)cs2)cc1OC	Pf growth 96h inconclusive (no result: Pf growth 48h)
COC(=O)c1ccsc1-n1cc(C#N)c(=O)n(C)c1=O	none
COc1ccc2c(c1OC)C(=O)N1C2SC[C@H]1C(=O)NC1CC1 (stereo not given in full)	none
COCCNc1nc(-c2cc3ccccc3o2)cs1	Shiga toxin inh 74.1, CHX counter 82.7
CCn1cc(CCCC(=O)NCc2ccc(OC)cc2)c2ccccc21	Pf growth 48h 2.3µM
Cc1ccc(-n2nnnc2-c2nc3ccccc3s2)cc1	Shiga toxin inh 50.9, CHX counter 15.5, Pf growth 96h inconclusive
O=C(NCC1CC1)c1onc(CSc2ccncc2)c1C(=O)NCC1CC1	none
O=C(C[n+]1cc(-c2ccccc2)n2c1CCCCC2)c1ccc(Br)cc1	Pf growth 48h 1.7µM
Cc1ccc(CSc2nnc(Nc3ccc(C)cc3)s2)cc1	none (no result: Pf growth 48h)
O=C(NCCOC12CC3CC(CC(C3)C1)C2)c1cccc(Br)c1	Pf growth 48h 9.3µM, Pf growth 96h 4.1µM
COc1ccc(Nc2nc(-c3ccncc3)nc3ccccc23)cc1	none (no result: Pf growth 48h)
CCN(CC)C(=O)Cn1cc(/C=C(\C#N)C(=O)N2CCN(c3ccccc3)CC2)c2ccccc21	Pf growth 48h inconclusive, Pf growth 96h 10.4µM
Cc1cccc(NC(=O)C2CCCN(c3ncnc4c3nc3n4CCCCC3)C2)n1 (stereo not given)	Pf growth 48h inconclusive, Pf growth 96h inconclusive
O=C(CCCN1CCN2CCCC2C1)c1ccc(F)cc1 (stereo not given)	none (no result: LmPK inh, Shiga toxin inh, CHX counter)
C=CCn1c(-c2cc(-c3ccc(C)cc3)nc3ccccc23)n[nH]c1=S	Pf growth 48h 16.5µM, Pf growth 96h inconclusive
CN(Cc1cnccn1)Cc1nc(Cc2cccc(F)c2)no1	Pf growth 96h inconclusive
COc1ccccc1CNC(=O)c1oc2ccc(S(=O)(=O)N3CCCC3)cc2c1C	Pf growth 48h 2.94µM
O=C(Nc1ccc(N2CCCCC2)cc1)c1ccc(F)cc1	LmPK inh inconclusive, Shiga toxin inh 77, CHX counter 52
CCN1CCN(S(=O)(=O)c2ccc(OC)c(NC(=O)c3ccccc3F)c2)CC1	Pf growth 96h 7.38µM (no result: LmPK inh, Shiga toxin inh, CHX counter)
Cn1c(=O)c2c(nc(SC3C(=O)CC(C)(C)CC3=O)n2C)n(C)c1=O	Pf growth 96h 11.7µM
CCC(C)N(C(=O)c1csnn1)C(C(=O)NC1CCCC1)c1ccccc1F (stereo not given)	none
COc1ccccc1Nc1nc(N)nc(-c2cc3ccccc3o2)n1	Shiga toxin inh active, CHX counter 32.6
CCSc1nnc(-c2ccccc2N=Cc2c(C)[nH]n(-c3ccccc3)c2=O)c(=O)[nH]1	CHX counter 12.8, Pf growth 96h inconclusive
COC(=O)C1=C[C@@H](C(=O)OC)C2C3=C(C(=O)[C@@]2(C)NC(=O)c2ccccc2)[C@H](C)[C@@H]2C(=O)NC(=O)[C@@H]2[C@@H]3C1 (stereo not given in full)	none (no result: LmPK inh, Pf growth 48h, Pf growth 96h)
COC(=O)N/N=C/c1cc(Br)ccc1O	Pf growth 96h inconclusive
CC(C)Cn1nc(NC(=O)c2cccs2)c2cc3ccccc3nc21	Pf growth 48h inconclusive, Pf growth 96h inconclusive
Cn1c2ccccc2c(=O)c2cc(C#Cc3ccc(N)cc3)ccc21	Shiga toxin inh 38.6, CHX counter 40.9, Pf growth 96h inconclusive
CN(C)c1ccc(/C=N/n2cnn(Cc3ccccc3Cl)c2=S)cc1	Shiga toxin inh 97, CHX counter 38
Cc1cc(C)cc(NC(=O)c2sc3nc(C)cc(C)c3c2N)c1	Shiga toxin inh 117.6, CHX counter 25.1
CCOC(=O)/C(C#N)=C1/CCCCCN1C	Pf growth 96h inconclusive
CCCCCn1ncc2c3sc(C)cc3n(C)c2c1=O	Shiga toxin inh 91.0, CHX counter 31.8 (no result: LmPK inh, Pf growth 48h, Pf growth 96h)
CCOc1ccc(S(=O)(=O)N2CCN(C(=O)CCOc3ccccc3C)CC2)cc1	Pf growth 48h 10.4µM, Pf growth 96h inconclusive (no result: LmPK inh, Shiga toxin inh, CHX counter)
O=C1CSC(=O)N1CC(O)COc1ccc(Cl)cc1 (stereo not given)	Shiga toxin inh 86.1, CHX counter 38.7
O=C(C[n+]1ccccc1)N/N=C/c1ccc(Br)cc1	Pf growth 48h 10.4µM, Pf growth 96h 2.94µM (no result: LmPK inh, Shiga toxin inh, CHX counter)
COc1ccc(-c2[nH]ncc2-c2cscn2)c(O)c1	none
COc1cc(C=O)ccc1OC(=O)c1ccc(C(C)C)cc1	CHX counter 35
CN(C)CCNC(=O)C1(O)c2cc(Br)ccc2NC(=O)N1c1ccc(Cl)cc1 (stereo not given)	none
CCCCOC(=O)Nc1ccc(C(N)=O)cc1	Shiga toxin inh 76, CHX counter 37
Cn1c(=O)c2ncn(CC(=O)N/N=C/c3ccco3)c2n(C)c1=O	Pf growth 96h 5.9µM
